Screening results deposited in PubChem by several laboratories.
Hits are enriched below; roughly 3.4% of the tested compounds scored in any of these assays.
Calpain2 inh: inhibitors of pig calpain II, primary screen, biochemical, fluorogenic peptide substrate, 1536-well; 220,000 tested, 0.37% active; AID 1236, 2008; inhibition, % at 16 µM; purified calpain II, 30 min;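 active means inhibition above about 50%, limit read from the data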
Mcl1 Bid PPI: Mcl-1/Bid binding inhibitors, primary screen, biochemical, TR-FRET, 1536-well | 220,000 tested, 0.97% active | inhibition, % at 21.7 µM | Induced myeloid leukemia cell differentiation protein Mcl-1 (Homo sapiens), Q07820 | TR-FRET Mcl-1/Bid-Dy647 peptide binding;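 active means compounds that cut the binding signal by more than half at the single screening dose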;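 further: His-tagged Mcl-1 with europium anti-His antibody binding Bid BH3 peptide; 0% = Mcl-1 plus peptide wells and 100% = peptide-only wells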
Target sequence (Q07820 whole entry, looked up): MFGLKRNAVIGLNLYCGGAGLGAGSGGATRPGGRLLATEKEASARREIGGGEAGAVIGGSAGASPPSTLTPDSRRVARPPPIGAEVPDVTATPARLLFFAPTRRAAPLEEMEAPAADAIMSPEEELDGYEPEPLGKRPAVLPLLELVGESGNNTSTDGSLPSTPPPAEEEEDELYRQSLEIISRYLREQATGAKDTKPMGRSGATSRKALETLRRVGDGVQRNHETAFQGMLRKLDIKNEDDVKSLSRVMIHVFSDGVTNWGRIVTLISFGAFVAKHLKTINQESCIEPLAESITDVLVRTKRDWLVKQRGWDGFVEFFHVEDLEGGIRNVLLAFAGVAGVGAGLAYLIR
14-3-3 Bad inh: inhibitors of 14-3-3 zeta/Bad binding, primary screen, biochemical, TR-FRET, bovine 14-3-3 zeta. TR-FRET 14-3-3zeta/Dy647-pBad peptide displacement, 1 h. inhibition, % at 21.7 µM. 220,000 tested, 0.71% active. AID 781, 2007;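 active means inhibition above about 70%, limit read from the data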;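 further: 0% = full 14-3-3 plus peptide FRET controls and 100% = background without 14-3-3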
Target sequence (P63103 whole entry, looked up): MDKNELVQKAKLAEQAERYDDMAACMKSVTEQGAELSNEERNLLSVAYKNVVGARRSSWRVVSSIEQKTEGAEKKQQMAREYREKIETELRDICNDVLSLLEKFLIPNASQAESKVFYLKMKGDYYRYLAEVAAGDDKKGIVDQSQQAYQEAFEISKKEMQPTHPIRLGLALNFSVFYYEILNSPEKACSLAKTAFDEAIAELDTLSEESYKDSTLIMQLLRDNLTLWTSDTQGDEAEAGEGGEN
NCF1 inh: p47phox/p22phox peptide binding inhibitors, primary screen, biochemical, uHTS, NADPH oxidase regulatory subunit; fluorescence polarization, 2 h; Neutrophil cytosol factor 1 (Homo sapiens), P14598; 220,000 tested, 0.53% active; AID 1274, 2008; inhibition, % at 24.7 µM;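 active means inhibition above about 30%, limit read from the data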;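 further: 0% = p47phox with labelled peptide and 100% = labelled peptide alone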
Mcl1-Noxa inh: Mcl-1/Noxa binding inhibitors, primary screen, biochemical, TR-FRET, 1536-well; 220,000 tested, 1.5% active; AID 1022, 2008; Induced myeloid leukemia cell differentiation protein Mcl-1 (Homo sapiens), Q07820; inhibition, % at 21.7 µM; TR-FRET Mcl-1/Noxa peptide binding, 2 h;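 active means compounds that cut the protein-peptide binding signal by more than 50% relative to plate controls in a single-dose test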;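 further: His-tagged Mcl-1 with rhodamine Noxa BH3 peptide and terbium anti-His antibody; 0% = Mcl-1 plus Noxa peptide wells and 100% = peptide-only wells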
Bim-Mcl-1: inhibitors of Bim peptide binding to Mcl-1, primary screen, biochemical, bead-based flow cytometry, multiplex; inhibition, % at 10 µM; Bim peptide-Mcl-1 binding; Induced myeloid leukemia cell differentiation protein Mcl-1 (Homo sapiens), Q07820; 190,000 tested, 0.1% active; in the data active means inhibition above about 40%;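 further: 0% = no compound tracer wells and 100% = peptide blocker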
Numbers without * were called inactive; i = inactive; x = not tested or not shown.

SMILES	Calpain2 inh	Mcl1 Bid PPI	14-3-3 Bad inh	NCF1 inh	Mcl1-Noxa inh	Bim-Mcl-1
O=C(/C=C/c1ccccc1)NC(=S)Nc1ncccn1	-20	-76	19	1	68*	x
CC(=O)c1ccc(NC(=S)NNC(=O)c2ccncc2)cc1	-6	92*	-4	-13	17	-6
O=C(CCNC(=O)c1ccc([N+](=O)[O-])cc1)Nc1nccs1	-9	-21	13	-6	8	0
Cc1cc(C(=O)OCC(=O)Nc2sc3c(c2C#N)CCC(C)C3)c2ccccc2n1 (stereo unspecified)	-6	38	-10	-21	93*	0
COc1cc(SC)ccc1C(=O)N1CCN(c2ccccc2)CC1	14	-44	0	-2	82*	0
COc1ccc(S(=O)(=O)N2CCC(C(=O)NCCc3ccc4c(c3)OCO4)CC2)cc1	16	-9	-5	42*	-6	-1
O=C1NC(=S)S/C1=C1\Sc2ccccc2N1CCCS(=O)(=O)O	1	5	10	-18	74*	-5
O=C(/C=C/c1ccc(O)cc1)c1ccc(O)cc1O	-2	1	-1	-10	21	-4
Cc1cc2nc(-c3ccc(SCC(=O)N4CCN(C(=O)c5ccco5)CC4)nc3)[nH]c2cc1C	-455	-31	0	-68	71*	1
O=C(N/N=C/c1cccnc1)c1cccc(S(=O)(=O)N2CCCC2)c1	-25	-32	-5	4	1	55*
Cn1cc(CN2CCc3sccc3C2)c(-c2ccccc2F)n1	15	-14	-10	-10	22	-2
COc1ccc(C(=O)/C=C(\N)C(F)(F)F)c(O)c1	21	16	-2	4	69*	0
CN1CCC/C1=C/C=C1\SC(=S)NC1=O	60*	-37	-3	-70	-58	-5
CCOC(=O)c1cnc2ccc(C)cc2c1NCCO	4	-9	1	43*	12	-2
COc1cccc(NC(=O)C(NCC(C)(C)CN(C)C)c2ccccc2)c1 (stereo unspecified)	-15	32	70*	-11	35	-3
O=C(NCc1ccco1)c1ccc(N2CCCC2=O)cc1	-9	-21	0	-18	12	11
CCOC(=O)C1=C(O)/C(=C\c2ccc(O)c(OCC)c2)N=C1C	9	-97	-10	-27	25	x
C=C(C)COc1ccc2c(CC)cc(=O)oc2c1C	-26	-2	5	-8	-5	-2
Cc1c(N=Nc2c(-c3ccc([N+](=O)[O-])cc3)[nH]n(C(N)=S)c2=O)cccc1[N+](=O)[O-]	39	98*	92*	22	116*	0
COc1ccc(NC(=O)CSc2nc3ccc(OC)cc3[nH]2)cc1	-10	-59	4	-13	8	x
NC(=S)n1[nH]c(-c2ccc([N+](=O)[O-])cc2)c(N=Nc2ccccc2[N+](=O)[O-])c1=O	-116	90*	65	30*	84*	-174
Cn1c(=O)n(C)c2cc(S(=O)(=O)O)ccc21	-19	-4	74*	-13	2	0
Cc1cccc(-c2nsc(SCC(=O)NCC3CCCO3)n2)c1 (stereo unspecified)	-5	-9	-4	10	-8	0
COc1cccc(C(=O)Nc2sc(C(C)C)cc2C(N)=O)c1OC	2	-16	1	-13	17	x
COc1ccccc1/C=C/C(=O)NCC(=O)N/N=C/c1cc(Br)ccc1OC	-38	1	-1	-7	27	-3
SMILES	Calpain2 inh	Mcl1 Bid PPI	14-3-3 Bad inh	NCF1 inh	Mcl1-Noxa inh	Bim-Mcl-1
Cc1cc(OCC(=O)Nc2ccc(S(=O)(=O)NC3=NCCCCC3)cc2)c(C(C)C)cc1Cl	19	2	27	-40	18	-11
COc1ccc(CCn2c(SCC(=O)Nc3cc(C)on3)nc3ccsc3c2=O)cc1OC	34	38	20	49*	-12	-1
COc1cccc(/C=C/C(=O)Nc2ccc3nc4n(c(=O)c3c2)CCCC4)c1OC	-7	-6	-5	8	21	6
CCN1CCN(Cc2ccc(NC(=O)c3cc(NC(=O)c4ccno4)cc(OC)c3)cc2C(F)(F)F)CC1	-14	-25	-1	-15	17	x
Cc1ccccc1CCN(C(=O)Cn1nnc2ccccc21)C(C(=O)NCC1CCCO1)c1nc2ccccc2n1C (stereo unspecified)	46	17	2	45*	0	-4
COc1ccccc1N(C)S(=O)(=O)c1ccc(C(=O)NC(C)(C)C)cc1	40	-3	33	179*	13	4
Cc1cccc(/C=C/c2nc3ccccc3c(=O)n2Cc2ccccc2)c1	18	1	2	-8	5	15
O=c1c2cnn(-c3ccccc3)c2nc(-c2ccco2)n1-c1ccccc1	-49	58*	59	-5	23	2
Cc1ccc(/C=C2/SC(=O)NC2=S)o1	-5	-55	6	25	77*	0
Cc1c(NC(=O)COC(=O)C2(c3ccc(F)cc3)CCCC2)c(=O)n(-c2ccccc2)n1C	12	-25	-1	1	11	-4
Cc1ccc2nc(C(Cl)(Cl)Cl)nc(N/N=C/c3ccncc3)c2c1	-26	-28	-22	-5	14	1
CC(=O)N(CCC1(C(C)C)CCOC(C)(C)C1)C(C)c1cccs1 (stereo unspecified)	18	-15	3	-8	16	x
COc1ccc(NC(=O)CCC(=O)OCc2ccc([N+](=O)[O-])cc2)cc1	-20	-28	6	-10	10	0
Cc1cccc(/C=C/c2nc3ccccc3c(=O)[nH]2)c1	i	-10	-3	7	2	-2
S=c1[nH]c(-c2ccccc2)cn1/N=C/c1ccccc1Br	-20	-34	-2	3	28	-6
Cc1nc2ccccc2c(=O)n1NC(=O)CCC(=O)O	-16	-33	-5	1	7	2
Cn1nnnc1SC(C(=O)Nc1cccc(C(F)(F)F)c1)c1ccccc1 (stereo unspecified)	54*	-17	2	-13	8	-2
